# DAX1 inh-1 = inhibitors of human orphan nuclear receptor DAX1 (NR0B1). 340,000 compounds, 0.99% hits. inhibition, % at 6.75 µM. AID 504766. HEK293 Gal4-DAX1 luciferase reporter, luminescence;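 active = inhibition above the mean over all tested compounds plus 3 SD, cut at about 4.2% in these data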;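 note: 0% = DAX1-transfected cells with DMSO and 100% = empty-vector control cells with DMSO; inhibition shows as a rise in luminescence from relieved DAX1 repression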
# Target sequence (P51843 207-470 limits assumed): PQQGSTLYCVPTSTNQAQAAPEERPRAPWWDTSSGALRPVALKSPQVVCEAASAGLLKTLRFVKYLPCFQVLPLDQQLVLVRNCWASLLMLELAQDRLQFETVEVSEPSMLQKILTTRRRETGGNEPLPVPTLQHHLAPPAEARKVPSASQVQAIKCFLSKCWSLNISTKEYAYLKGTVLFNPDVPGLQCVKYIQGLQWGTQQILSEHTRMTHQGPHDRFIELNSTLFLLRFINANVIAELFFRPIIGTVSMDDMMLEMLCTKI
# hcDAF-12 act = activators of H. contortus DAF-12 nuclear receptor | HEK293 hcDAF-12 lit1-tk-luc reporter, luminescence; 0% DMSO, 100% Δ7-dafachronic acid | activation, % at 6.8 µM | 370,000 compounds, 1.4% hits;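 active = activation above the mean of all tested compounds plus 3 SD, cut at about 5.5% in these data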;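 note: 100% = response to 3 µM Δ7-dafachronic acid high control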
# DAX1 inh-2 = DAX1 (NR0B1) inhibition, primary screen. HEK293T StAR-luciferase reporter, SF-1/DAX-1 repression relief. inhibition, % at 6.8 µM. 370,000 compounds, 1.1% hits. AID 652010;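 active = inhibition above the mean over all tested compounds plus 3 SD, cut at about 3.6% in these data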;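 note: 0% = DAX-1 cells with DMSO and 100% = cells lacking DAX-1 with DMSO; higher inhibition means more luminescence from relief of DAX-1 repression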
# hgDAF12 agonist = hgDAF-12 agonism, primary luciferase screen. HEK293 GAL4-hgDAF12 UAS-luciferase reporter, agonist luminescence; normalized to butyrate control. activation, % at 6.8 µM. 370,000 compounds, 1.8% hits;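 active = activation above a cutoff set at the mean of all screened compounds plus 3 SD, cut at about 10% in these data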;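 note: 0% = DMSO wells and 100% = sodium butyrate wells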
# AHR act = human AHR activation | P35869 | AHR-responsive luciferase reporter cells, luminescence | activation, % at 5 µM | 320,000 compounds, 2.5% hits | AID 2796; in the data active = activation above about 47%;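 note: 0% = vehicle wells and 100% = reference agonist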
# ssDAF-12 act = activates DAF-12 receptor from parasite S. stercoralis; HEK293 ssDAF-12/GRIP1 lit1-tk-luc reporter, luminescence; % of 3 µM dafachronic acid response; activation, % at 6.8 µM; 370,000 compounds, 1% hits; AID 652126;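 active = activation above the mean over all tested compounds plus 3 SD, cut at about 0.9% in these data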;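 note: 0% = DMSO-only wells and 100% = 3 µM delta7-dafachronic acid wells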
# AHR act cf = human AHR activation, confirmation; shares compounds with AHR act; human cells, AHR-responsive luciferase reporter, luminescence; activation, % at 9 µM; 2,300 compounds, 87% hits; AID 2845; in the data active = activation above about 49%;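 note: HepG2 hepatoma cells carrying a DRE-driven firefly luciferase reporter; 0% = vehicle wells and 100% = reference agonist wells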
# PXR act counter = activates human PXR in AHR activator counter-screen. cell-based PXR reporter, luciferase luminescence. shares compounds with AHR act. AID 434939. activation, % at 11.6 µM. 2,300 compounds, 88% hits; in the data active = activation above about 11%;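 note: human hepatoma DPX-2 cells expressing full-length human PXR; 0% = DMSO and 100% = reference agonist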
# Target sequence (O75469 whole entry, looked up): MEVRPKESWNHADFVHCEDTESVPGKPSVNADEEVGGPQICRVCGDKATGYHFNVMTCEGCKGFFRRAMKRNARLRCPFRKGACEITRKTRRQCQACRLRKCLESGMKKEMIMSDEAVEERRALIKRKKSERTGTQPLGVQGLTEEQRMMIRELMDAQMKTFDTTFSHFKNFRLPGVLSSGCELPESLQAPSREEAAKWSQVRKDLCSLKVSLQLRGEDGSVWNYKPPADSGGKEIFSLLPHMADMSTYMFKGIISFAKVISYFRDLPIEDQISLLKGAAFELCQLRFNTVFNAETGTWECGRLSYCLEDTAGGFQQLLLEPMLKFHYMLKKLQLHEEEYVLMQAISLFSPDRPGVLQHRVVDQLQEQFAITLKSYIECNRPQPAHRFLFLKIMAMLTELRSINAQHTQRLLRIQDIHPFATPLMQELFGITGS
# Starred values were filed as active, the others as inactive; nt = no result given. This is a sample that favours compounds with a hit; in the whole collection about 5.7% have one here.
SMILES,DAX1 inh-1,hcDAF-12 act,DAX1 inh-2,hgDAF12 agonist,AHR act,ssDAF-12 act,AHR act cf,PXR act counter
COc1ccc(NC(=O)c2ccc(Cl)nc2)cc1S(=O)(=O)N1CCCCC1,-1.7,-3.8,-1.1,-3.8,121.4*,-2.5,84.8*,63.4*
CC(=O)N(/N=C1\Sc2ccccc2C1=O)c1ccccc1C,2.3,4.8,2.1,3.6,90.0*,0.0,75.7*,18.6*
COc1ccc(-c2cc(C(=O)Nc3ccc(NC(C)=O)cc3)[nH]n2)c(C)c1,nt,2.4,2.4,9.0,nt,-0.6,nt,nt
Cc1ccc(C2=NN(C(=O)CCC(=O)O)C(c3ccc4c(c3)OCO4)C2)cc1 (stereo unspecified),0.5,1.3,0.1,0.4,6.4,-1.4,nt,nt
CC(CCc1ccccc1)NC(=O)CN1CCOc2ccccc21 (stereo unspecified),0.2,3.4,-0.5,0.6,1.4,0.4,nt,nt
C=CCNc1ncnc2c1[nH]c1ccc(Cl)cc12,-3.8,-2.8,-1.8,2.1,109.8*,-1.4,112.5*,44.4*
O=C(NC1CCCC1)c1c(O)nc2sccn2c1=O,0.1,-0.7,1.5,0.6,85.1*,-0.9,114.5*,10.0
C=CCN(Cc1cc(OC)ccc1OC)C(=O)c1cc2ccc(OC)cc2[nH]1,2.2,3.4,-0.1,3.0,nt,0.1,nt,nt
COc1ccc(Cl)cc1NC(=S)NC(=O)c1ccc2c(c1)OCO2,-0.5,2.6,0.1,4.3,11.3,-0.5,nt,nt
Oc1c(Br)cc(C2N=C(c3ccccc3)NO2)cc1Br (stereo unspecified),1.7,1.0,1.2,6.4,94.4*,-0.7,91.9*,17.6*
Cc1cc(C)nc(N/N=C/c2cccc3ccccc23)n1,0.6,1.1,1.2,7.7,89.2*,-1.7,31.7,33.9*
CN1CCN(c2ccc(Cl)cc2NC(=O)C2COc3ccccc3O2)CC1 (stereo unspecified),0.5,2.7,0.0,-2.2,108.1*,-0.5,89.7*,29.5*
C=CCNc1nc(Nc2ccc(OC)cc2)nc(OC)n1,1.0,-1.8,-0.7,-1.6,19.3,-1.4,nt,nt
CC(/C=C/c1cccc([N+](=O)[O-])c1)=N/NC(=O)c1cccnc1,0.7,0.4,-0.3,0.1,85.2*,0.0,77.1*,nt
O=C(CCc1ccccc1)Nc1ccc(N2CCOCC2)cc1,-0.6,-0.1,0.5,2.3,-0.1,-1.0,nt,nt
Cc1c(C)n(C)c2ccc([N+](=O)[O-])cc12,2.9,-1.6,0.6,-2.2,-5.8,-1.5,nt,nt
O=C(Nc1ccccc1OC(=O)c1ccc(Cl)cc1)c1ccc(Cl)cc1,2.6,5.5,0.7,9.0,79.5*,0.6,83.4*,nt
Nc1nc(-c2ccccc2)c(N=Nc2ccc(Cl)cc2)s1,-0.8,3.0,-0.4,-0.5,119.7*,1.2*,88.0*,13.5*
Cc1ccc2nc(-c3ccncc3)[nH]c2c1,4.0,3.7,2.5,11.3*,133.6*,0.2,87.0*,21.5*
CCCCNc1c(-c2ccc(-c3cccc(Cl)c3)cc2)nc2ccc(Cl)cn12,0.8,3.5,0.0,6.4,79.5*,-0.9,33.3,14.0*
C=CCNc1nc(N)c([N+](=O)[O-])c(Nc2ccccc2OC)n1,-1.5,-1.8,-0.3,-2.5,116.2*,-0.8,123.0*,21.0*
COC(=O)c1cc2c(c3c4cc(C)ccc4n(S(=O)(=O)c4cccc(C)c4)c13)C(=O)N(C)C2,nt,3.5,1.0,1.8,nt,-0.7,nt,nt
CCS(=O)(=O)N1Cc2cc(C(=O)N(C)C)nc(-c3cccc(-c4ccc(F)cc4)c3)c2[C@@H]1CCO,nt,-0.1,-0.7,-0.4,nt,-0.8,nt,nt
COc1cc(-c2cc(-c3ccc(N)cc3)[nH]c(=O)c2C#N)cc(OC)c1OC,0.2,0.5,-0.2,-2.1,101.3*,-1.6,84.1*,17.3*
O=C1C(=O)N(Cc2ccccc2)C(=O)N1CCN1C(=O)c2ccccc2C1=O,3.9,-0.8,-0.7,-2.4,-0.2,-1.3,nt,nt
SMILES,DAX1 inh-1,hcDAF-12 act,DAX1 inh-2,hgDAF12 agonist,AHR act,ssDAF-12 act,AHR act cf,PXR act counter
O=c1c2ccccc2nc2sc3ccccc3n12,2.7,1.2,1.5,3.4,113.2*,0.1,155.0*,14.2*
CC(C)NC(=O)c1ccc2c(=O)n(Cc3ccco3)c(=S)[nH]c2c1,-0.3,5.3,0.1,3.6,35.9,-0.1,nt,nt
CC1(C)CCC(C)(C)c2cc(NC(=O)c3ccc(C(=O)O)cc3)ccc21,nt,-3.7,3.1,-3.1,nt,-1.2,nt,nt
COc1ccc(N2CCN(C(=O)CCC(=O)N3Cc4ccccc4Oc4ncccc43)CC2)cc1,0.0,-2.7,-0.6,-1.9,3.9,-1.2,nt,nt
N#Cc1c(-c2cccs2)cc(-c2cccnc2)nc1N,0.0,2.1,-1.2,-1.0,101.7*,-1.3,129.5*,27.8*
Cc1ccnc(Nc2nc(-c3ccc(F)cc3)cs2)c1,0.4,6.4*,0.8,12.2*,165.2*,-1.0,132.2*,15.4*
Cn1cc(C(=O)Nc2ccc3c(c2)CCC3)cn1,2.0,1.1,1.7,8.4,37.2,0.5,nt,nt
[O-]/[N+](=C\c1ccccc1)c1ccc(Br)cc1,2.1,1.7,0.3,5.6,88.0*,-0.6,114.5*,13.5*
CC(=O)N1CC=C2C(C#N)=C(N)C(C#N)(C#N)C(CCc3ccccc3)C2C1 (stereo unspecified),0.5,2.0,-0.1,0.5,80.2*,0.5,73.4*,23.6*
COc1ccc(C)cc1S(=O)(=O)N1CCCC(N2CCN(c3ccccc3)CC2)C1 (stereo unspecified),-1.8,-2.6,-1.3,-5.3,nt,-1.4,nt,nt
COc1cc2c(cc1NC(=O)CSc1ccccn1)oc1ccccc12,0.8,6.5*,1.9,3.9,105.2*,0.0,91.2*,16.1*
CS(=O)(=O)N(Cc1ccc(Cl)cc1)c1ccc(C(=O)NCCSc2ccccn2)cc1,-0.6,-3.5,-0.9,-3.5,3.1,-0.6,nt,nt
Cc1ccc(NS(=O)(=O)c2cc(C(=O)Nc3cccnc3)ccc2C)cc1,-0.7,-2.0,-0.5,-2.4,nt,-1.0,nt,nt
COc1cc2c(cc1NC(=O)/C=C/c1cc(OC)c(OC)c(OC)c1)oc1ccccc12,-3.4,-3.9,-1.8,-5.7,88.0*,-2.2,53.3*,10.4*
CCOc1ccc(OCC)c(NC(=O)c2[nH]c(C)c(C(C)=O)c2C)c1,-0.6,-0.1,0.2,0.4,79.7*,-0.7,94.6*,18.8*
CCC1(CC)NC(=O)N(CC(=O)OCC(=O)Nc2cc(C)ccc2C)C1=O,-0.8,-2.4,-0.7,-0.5,1.6,-0.9,nt,nt
C=CCCC(=O)Nc1nc(C)c(-c2csc(Nc3ccc(Cl)cc3Cl)n2)s1,1.1,-1.3,-0.1,-0.9,102.0*,-1.7,73.2*,25.4*
Oc1c(C(c2ccc(F)cc2)N2CCc3ccccc3C2)sc2ncnn12 (stereo unspecified),-0.2,-1.4,-0.4,1.1,96.3*,-0.6,77.7*,33.5*
O=C(NCc1ccccc1)[C@@H]1CCCN1C(=O)[C@H]1CCCN1C(=O)c1c(F)cccc1F,nt,1.2,-0.9,-0.1,nt,-1.4,nt,nt

# Screening results (PubChem BioAssay)
